According to PubChem BioAssay (NCATS):
“And” between values parts separate entries of the source, which are not always exact repeats. Equal values may be shown once. Records with an inconclusive call do not appear. A call without a number means that no potency is given here. Where a structure was tested more than once in an assay, its records may differ in their call. The source made the active and inactive calls. Calls come from the whole dose curve; as a rule, active = well fitted curve in the direction sought with a large enough effect; inconclusive = small, poorly fitted or top-dose-only effect, or another doubt; inactive = no such curve, though single readings can be large; an effect the other way counts as inactive or inconclusive.

Assays:
[1] = P-glycoprotein substrates identified in KB-8-5-11 adenocarcinoma cell line, qHTS therapeutic library screen (AID 1346987); note: nearly all actives have a fitted effect of over 65% in size
Summary of the method: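 Compounds are pinned in dose-response onto KB-8-5-11 cells (500 cells/well, colchicine-free medium) and left 72 h at 37 degree C. CellTiter-Glo luminescence then yields AC50 values.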

[2] = NS1 protein of Zika virus - qHTS assay to identify small molecule inhibitors in human HEK 293 cells (AID 1347053); note: nearly all actives have a fitted effect of over 55% in size
Summary of the method: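 In this cell-based screen, HEK 293 cultures received compound for one hour before Zika MR766 at MOI = 0.5. NS1 was quantified 24 hours later by TR-FRET, normalized to virus-free wells and infected wells.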

[3] = qHTS of pediatric cancer cell lines to identify multiple opportunities for drug repurposing: Primary screen for DAOY cells (AID 1347090); note: nearly all actives have a fitted effect of over 55% in size
Summary of the method: (§1)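 Cell viability, CellTiter-Glo luminescence; 500-1,000 cells/well, 8- or 11-point titration, 48 h compound exposure at 37 degrees C, 5% CO2. Controls: DMSO neutral, bortezomib 2.3 µM final as positive.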

[4] = qHTS of pediatric cancer cell lines to identify multiple opportunities for drug repurposing: Primary screen for SJ-GBM2 cells (AID 1347091)
Summary of the method: as §1

[5] = qHTS of pediatric cancer cell lines to identify multiple opportunities for drug repurposing: Primary screen for A673 cells (AID 1347092); note: nearly all actives have a fitted effect of over 45% in size
Summary of the method: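 Luminescence from CellTiter-Glo, taken after 15 min at room temperature, served as the proxy for metabolically active cells following 48 h treatment. Both potency and efficacy were taken from curves fitted to the titration data.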

[6] = qHTS of pediatric cancer cell lines to identify multiple opportunities for drug repurposing: Primary screen for BT-37 cells (AID 1347094)
Summary of the method: (§2)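 Viability was measured as metabolically active cells after 48 hours of treatment, read by CellTiter-Glo luminescence. Compounds were tested at multiple final concentrations, giving concentration-response curves.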

[7] = qHTS of pediatric cancer cell lines to identify multiple opportunities for drug repurposing: Primary screen for NB-EBc1 cells (AID 1347095)
Summary of the method: as §2

[8] = qHTS of pediatric cancer cell lines to identify multiple opportunities for drug repurposing: Primary screen for U-2 OS cells (AID 1347096); note: nearly all actives have a fitted effect of over 50% in size
Summary of the method: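 Cells (500-1,000/well) rested 5 h, then received compounds for 48 h; metabolically active cells were measured by CellTiter-Glo luminescence. Final concentrations spanned up to 46 µM (MIPE, 11-point) or 0.59 nM-46 µM (NPC, 8-point) in primary screens, 11-point in follow-ups.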

[9] = qHTS of pediatric cancer cell lines to identify multiple opportunities for drug repurposing: Primary screen for Saos-2 cells (AID 1347097); note: nearly all actives have a fitted effect of over 40% in size
Summary of the method: as §2

[10] = qHTS of pediatric cancer cell lines to identify multiple opportunities for drug repurposing: Primary screen for SK-N-MC cells (AID 1347093)
Summary of the method: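 Metabolically active cells were quantified by ATP-dependent luminescence (CellTiter-Glo, 15 min at room temperature) following 48 h treatment. Cells had been plated at 500-1,000 per well and settled for 5 h beforehand.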

[11] = qHTS of pediatric cancer cell lines to identify multiple opportunities for drug repurposing: Primary screen for TC32 cells (AID 1347089); note: nearly all actives have a fitted effect of over 60% in size
Summary of the method: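 qHTS, TC32, 48 h drug treatment, CellTiter-Glo luminescence as a proxy for metabolically active cells; primary top concentration 46 µM (MIPE 11-pt, NPC 8-pt); confirmatory 11-pt.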
Potency is the fitted concentration of half-maximal effect.

SMILES	Potency [1]	Potency [2]	Potency [3]	Potency [4]	Potency [5]	Potency [6]	Potency [7]	Potency [8]	Potency [9]	Potency [10]	Potency [11]
CC[C@H]1OC(=O)[C@H](C)[C@@H](O[C@H]2C[C@@](C)(OC)[C@@H](O)[C@H](C)O2)[C@H](C)[C@@H](O[C@@H]2O[C@H](C)C[C@H](N(C)C)[C@H]2O)[C@](C)(O)C[C@H](C)C(=NOCOCCOC)[C@H](C)[C@@H](O)[C@]1(C)O	inactive	inactive	inactive	inactive	inactive	inactive	inactive	inactive	inactive	–	–
O=C(O)C1=CC(O)C(O)[C@H](O)C1 (some centres undefined)	inactive	inactive	inactive	inactive	inactive	inactive	inactive	inactive	inactive	inactive	–
COc1c(C)c2c(c(O)c1CC=C(C)CCC(=O)O)C(=O)OC2	6.62 µM (active)	0.526 µM (active)	–	–	–	1.53 µM (active)	0.743 µM (active)	–	inactive	1.18 µM (active)	5.23 µM (active)
CC[C@H](CC#N)OC(=O)N[C@@H](C)c1cccc(NC(=O)Nc2ccc(-c3cnco3)c(OC)c2)c1	5.9 µM (active) and 5.8 µM (active)	0.235 µM (active)	–	–	0.743 µM (active)	0.485 µM (active)	0.296 µM (active)	–	–	0.59 µM (active)	1.04 µM (active)
CC1CCN(c2cc(N3CCN(C)CC3)ccc2NC(=O)c2cc(C#N)c[nH]2)CC1	inactive	inactive	–	–	inactive	inactive	–	inactive	–	inactive	inactive
CCOc1ccccc1N=Nc1c(C)[nH]n(-c2nc(-c3ccccc3)cs2)c1=O	inactive	inactive	–	–	–	inactive	inactive	inactive	–	0.209 µM (active)	inactive
C=C1c2cccc(O)c2C(O)=C2C(=O)[C@@]3(O)C(O)=C(C(N)=O)C(=O)[C@@H](N(C)C)[C@@H]3[C@@H](O)[C@H]12	inactive	inactive	–	inactive	23.5 µM (active)	–	inactive	inactive	–	–	–
CCN1CCN(c2ccc(Nc3cc(N(C)C(=O)Nc4c(Cl)c(OC)cc(OC)c4Cl)ncn3)cc2)CC1	inactive and 16.4 µM (active)	inactive	–	18.7 µM (active)	inactive	inactive	20.9 µM (active)	inactive	–	–	–
CCNC(=O)[C@H]1O[C@@H](n2cnc3c(N)nc(NCCc4ccc(CCC(=O)O)cc4)nc32)[C@H](O)[C@H]1O	inactive	inactive	–	inactive	inactive	inactive	inactive	inactive	–	inactive	–
CC1=C(CC(=O)O)c2cc(F)ccc2C1=Cc1ccc(S(C)=O)cc1 (centres undefined)	inactive	inactive	3.72 µM (active)	inactive	1.48 µM (active)	–	18.7 µM (active)	inactive	–	–	–
CO[C@@H]1C(N(C)C(=O)c2ccccc2)C[C@H]2O[C@]1(C)n1c3ccccc3c3c4c(c5c6ccccc6n2c5c31)C(=O)NC4=O (some centres undefined)	7.43 µM (active)	inactive	–	2.35 µM (active)	2.96 µM (active)	inactive	–	–	–	1.32 µM (active)	–
O=C(Nc1ccccc1)Nc1ccc(-c2ccc(C(=O)[C@H]3CCC[C@H]3C(=O)O)cc2)cc1	inactive	inactive	–	–	11.8 µM (active)	–	inactive	inactive	inactive	1.87 µM (active)	inactive
CCn1c(-c2nonc2N)nc2cncc(CNC3CCNCC3)c21	inactive	inactive	–	–	14.8 µM (active)	inactive	–	inactive	11.8 µM (active)	inactive	inactive
C[C@H](c1ccc(F)cc1CCCC(=O)O)N(c1cc(F)ccc1F)S(=O)(=O)c1ccc(Cl)cc1	inactive	inactive	–	–	18.7 µM (active)	–	inactive	inactive	–	3.72 µM (active)	inactive
CN(C)CC[C@H](CSc1ccccc1)Nc1ccc(S(=O)(=O)NC(=O)c2ccc(N3CCN(Cc4ccccc4-c4ccc(Cl)cc4)CC3)cc2)cc1[N+](=O)[O-]	inactive	inactive	–	0.0833 µM (active)	3.72 µM (active)	–	0.0418 µM (active)	14.8 µM (active)	9.35 µM (active)	0.0148 µM (active)	–
CNC(=O)[C@H](Cc1ccccc1)NC(=O)[C@H](CC(C)C)[C@H](CSc1cccs1)C(=O)NO	inactive	inactive	–	inactive	–	–	inactive	inactive	–	–	inactive
NC1(C(=O)N[C@@H](CCO)c2ccc(Cl)cc2)CCN(c2ncnc3[nH]ccc23)CC1	inactive	inactive	–	–	18.7 µM (active)	–	5.26 µM (active)	–	5.9 µM (active)	0.372 µM (active)	–
COc1cc(C=CC(=O)O)ccc1O	inactive	inactive	–	inactive	inactive	inactive	inactive	inactive	–	20.9 µM (active)	–
O=C1Nc2ccc(I)cc2C1=Cc1cc(Br)c(O)c(Br)c1	inactive	inactive	–	–	14.8 µM (active)	inactive	–	inactive	inactive	8.33 µM (active)	inactive
NCc1c[nH]c(=S)n1[C@H]1CCc2c(F)cc(F)cc2C1	inactive	inactive	–	26.4 µM (active)	18.7 µM (active)	30.6 µM (active)	23.5 µM (active)	inactive	18.7 µM (active)	10.5 µM (active)	–
